Reference: PubChem BioAssay
Active and inactive are the calls of the source. Cut-off read from the data, not from the text of the source, unless noted: active = inhibition above about 30%; inactive = the rest.

Assays:
[1] = molecular target: Nuclear receptor coactivator 3 (Homo sapiens) (UniProt Q9Y6Q9); assay: SRC3 coactivator transcriptional activity inhibitors, confirmation, cell-based, luminescence, quadruplicate (AID 588792;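 active = mean inhibition over 43.08%, the solvent-only control mean plus 3 SD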;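 note: 0% = DMSO treated cells and 100% = gossypol at 36 µM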); conditions: HEK293 GAL4-SRC3 luciferase reporter, at 3.6 µM, hits give high values
Chain of Nuclear receptor coactivator 3 (Homo sapiens) (Q9Y6Q9 whole entry, looked up, the tested form may be a part): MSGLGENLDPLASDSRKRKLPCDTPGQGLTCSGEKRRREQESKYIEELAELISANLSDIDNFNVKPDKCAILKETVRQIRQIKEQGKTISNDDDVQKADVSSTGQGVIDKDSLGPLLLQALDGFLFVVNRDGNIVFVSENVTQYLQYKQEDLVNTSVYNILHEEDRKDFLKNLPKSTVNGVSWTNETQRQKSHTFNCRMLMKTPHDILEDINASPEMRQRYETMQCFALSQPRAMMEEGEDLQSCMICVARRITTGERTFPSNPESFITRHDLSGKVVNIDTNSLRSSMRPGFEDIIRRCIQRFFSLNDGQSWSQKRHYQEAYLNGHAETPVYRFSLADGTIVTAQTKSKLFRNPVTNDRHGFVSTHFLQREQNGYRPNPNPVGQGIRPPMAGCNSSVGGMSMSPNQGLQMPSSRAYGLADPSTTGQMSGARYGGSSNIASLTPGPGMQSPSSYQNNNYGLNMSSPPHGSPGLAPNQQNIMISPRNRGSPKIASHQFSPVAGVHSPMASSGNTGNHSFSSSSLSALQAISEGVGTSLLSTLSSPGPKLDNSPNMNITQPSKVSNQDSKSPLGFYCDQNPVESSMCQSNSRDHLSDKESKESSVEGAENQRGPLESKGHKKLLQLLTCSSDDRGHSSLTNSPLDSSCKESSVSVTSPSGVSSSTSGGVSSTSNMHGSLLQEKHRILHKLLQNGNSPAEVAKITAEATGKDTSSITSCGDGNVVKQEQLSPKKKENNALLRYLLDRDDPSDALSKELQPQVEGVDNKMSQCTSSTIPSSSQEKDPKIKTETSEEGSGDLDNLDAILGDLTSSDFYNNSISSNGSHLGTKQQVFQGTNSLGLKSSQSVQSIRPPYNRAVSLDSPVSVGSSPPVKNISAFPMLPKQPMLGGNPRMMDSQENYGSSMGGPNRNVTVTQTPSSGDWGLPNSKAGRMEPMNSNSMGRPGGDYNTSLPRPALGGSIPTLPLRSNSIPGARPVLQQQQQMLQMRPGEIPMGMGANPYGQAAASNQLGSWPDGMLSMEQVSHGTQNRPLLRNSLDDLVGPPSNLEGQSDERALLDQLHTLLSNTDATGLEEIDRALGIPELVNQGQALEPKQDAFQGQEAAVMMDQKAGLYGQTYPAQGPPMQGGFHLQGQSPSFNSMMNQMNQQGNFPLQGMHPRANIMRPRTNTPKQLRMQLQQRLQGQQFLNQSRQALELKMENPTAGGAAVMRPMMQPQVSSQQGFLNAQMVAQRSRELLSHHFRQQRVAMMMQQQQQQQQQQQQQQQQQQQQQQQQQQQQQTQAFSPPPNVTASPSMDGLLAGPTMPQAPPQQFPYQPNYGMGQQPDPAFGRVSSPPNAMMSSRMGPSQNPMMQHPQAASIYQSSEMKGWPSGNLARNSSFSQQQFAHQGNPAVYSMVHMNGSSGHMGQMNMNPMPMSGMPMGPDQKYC

[2] = system: transactivating tegument protein VP16 (Human herpesvirus 1), Gal4-VP16 luciferase reporter; assay: VP16 transactivation inhibitors, counter-screen for SRC3 inhibitor project, cell-based, luminescence, high throughput (AID 588794); conditions: mammalian cells, VP16-driven luciferase reporter luminescence; at 3.6 µM; hits give high values
[3] = StAR promoter reporter inhibitors, counter-screen for LRH-1 inverse agonist project, cell-based, luminescence, high throughput (AID 651611; in the data active = inhibition above about 28%); conditions: StAR promoter luciferase reporter counterscreen, at 3.6 µM, hits give high values
[4] = molecular target: Nuclear receptor subfamily 5 group A member 2 (Homo sapiens) (UniProt O00482); assay: LRH-1 (NR5A2) inverse agonists, retest, confirmation, cell-based, luminescence (AID 651613; in the data active = inhibition above about 42%;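 note: HEK293T cells co-transfected with LRH-1 and StAR promoter luciferase reporter; 0% = vehicle wells and 100% = parental cells lacking receptor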); conditions: cell-based LRH-1 luciferase reporter, inverse agonism; at 3.6 µM; hits give high values
Chain of Nuclear receptor subfamily 5 group A member 2 (Homo sapiens) (O00482 whole entry, looked up): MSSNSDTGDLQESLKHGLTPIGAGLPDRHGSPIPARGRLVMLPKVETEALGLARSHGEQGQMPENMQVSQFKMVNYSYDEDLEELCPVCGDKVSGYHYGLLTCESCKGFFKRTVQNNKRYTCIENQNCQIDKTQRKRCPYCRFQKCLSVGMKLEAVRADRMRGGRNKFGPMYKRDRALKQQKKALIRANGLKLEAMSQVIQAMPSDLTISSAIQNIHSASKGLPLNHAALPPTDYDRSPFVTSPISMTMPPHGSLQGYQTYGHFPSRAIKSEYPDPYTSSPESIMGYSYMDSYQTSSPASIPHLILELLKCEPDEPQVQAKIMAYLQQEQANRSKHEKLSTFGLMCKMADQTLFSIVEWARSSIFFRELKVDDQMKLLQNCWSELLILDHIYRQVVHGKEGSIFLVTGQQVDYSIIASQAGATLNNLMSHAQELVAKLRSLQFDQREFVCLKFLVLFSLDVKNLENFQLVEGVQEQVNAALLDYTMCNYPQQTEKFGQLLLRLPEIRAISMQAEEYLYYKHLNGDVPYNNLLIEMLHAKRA

[5] = molecular target: Steroidogenic factor 1 (Homo sapiens) (UniProt Q13285); assay: SF1 (NR5A1) inverse agonists, counter-screen for LRH-1 inverse agonist project, cell-based, luminescence, high throughput (AID 651614; in the data active = inhibition above about 44%;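 note: cells cotransfected with StAR promoter reporter and SF1 expression vector; 0% = vehicle on cells with receptor and 100% = vehicle on cells lacking receptor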); conditions: cell-based SF1 luciferase reporter, at 3.6 µM, hits give high values
Chain of Steroidogenic factor 1 (Homo sapiens) (Q13285 whole entry, looked up, the tested form may be a part): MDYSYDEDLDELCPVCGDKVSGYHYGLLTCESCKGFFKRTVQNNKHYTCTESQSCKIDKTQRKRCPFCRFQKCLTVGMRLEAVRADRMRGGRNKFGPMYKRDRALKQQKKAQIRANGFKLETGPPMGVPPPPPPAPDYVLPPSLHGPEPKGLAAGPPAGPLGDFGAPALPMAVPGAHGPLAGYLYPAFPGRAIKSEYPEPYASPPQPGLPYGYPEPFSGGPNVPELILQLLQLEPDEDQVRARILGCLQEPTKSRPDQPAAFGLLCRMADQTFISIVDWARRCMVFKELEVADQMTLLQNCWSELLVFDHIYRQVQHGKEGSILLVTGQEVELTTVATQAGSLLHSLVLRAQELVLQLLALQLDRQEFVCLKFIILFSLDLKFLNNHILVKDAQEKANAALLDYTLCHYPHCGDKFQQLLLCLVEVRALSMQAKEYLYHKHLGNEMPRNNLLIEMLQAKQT

[6] = VP16 transactivation reporter inhibitors, counter-screen for LRH-1 inverse agonist project, cell-based, luminescence, high throughput (AID 651615; in the data active = inhibition above about 33%); conditions: Gal4-VP16 luciferase reporter cells, at 3.6 µM, hits give high values
[7] = system: transactivating tegument protein VP16 (Human herpesvirus 1); assay: VP16 transactivation reporter inhibitors, counter-screen for SRC2 inhibitor project, cell-based, luminescence, single concentration (AID 652007; in the data active = inhibition above about 36%); conditions: cell-based VP16 transactivation luciferase reporter, at 8.9 µM, hits give high values
[8] = molecular target: Nuclear receptor coactivator 2 (Homo sapiens) (UniProt Q15596); assay: SRC2 coactivator transcriptional activity inhibitors, confirmation, cell-based, luminescence, HEK293, triplicate (AID 652008;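 active = mean inhibition above 46.5%, the solvent-only control mean plus 3 SD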;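 note: 0% = DMSO-treated cells and 100% = Gossypol at 36 µM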); conditions: HEK293 GAL4-SRC2 luciferase reporter, at 8.9 µM, hits give high values
Chain of Nuclear receptor coactivator 2 (Homo sapiens) (Q15596 whole entry, looked up, the tested form may be a part): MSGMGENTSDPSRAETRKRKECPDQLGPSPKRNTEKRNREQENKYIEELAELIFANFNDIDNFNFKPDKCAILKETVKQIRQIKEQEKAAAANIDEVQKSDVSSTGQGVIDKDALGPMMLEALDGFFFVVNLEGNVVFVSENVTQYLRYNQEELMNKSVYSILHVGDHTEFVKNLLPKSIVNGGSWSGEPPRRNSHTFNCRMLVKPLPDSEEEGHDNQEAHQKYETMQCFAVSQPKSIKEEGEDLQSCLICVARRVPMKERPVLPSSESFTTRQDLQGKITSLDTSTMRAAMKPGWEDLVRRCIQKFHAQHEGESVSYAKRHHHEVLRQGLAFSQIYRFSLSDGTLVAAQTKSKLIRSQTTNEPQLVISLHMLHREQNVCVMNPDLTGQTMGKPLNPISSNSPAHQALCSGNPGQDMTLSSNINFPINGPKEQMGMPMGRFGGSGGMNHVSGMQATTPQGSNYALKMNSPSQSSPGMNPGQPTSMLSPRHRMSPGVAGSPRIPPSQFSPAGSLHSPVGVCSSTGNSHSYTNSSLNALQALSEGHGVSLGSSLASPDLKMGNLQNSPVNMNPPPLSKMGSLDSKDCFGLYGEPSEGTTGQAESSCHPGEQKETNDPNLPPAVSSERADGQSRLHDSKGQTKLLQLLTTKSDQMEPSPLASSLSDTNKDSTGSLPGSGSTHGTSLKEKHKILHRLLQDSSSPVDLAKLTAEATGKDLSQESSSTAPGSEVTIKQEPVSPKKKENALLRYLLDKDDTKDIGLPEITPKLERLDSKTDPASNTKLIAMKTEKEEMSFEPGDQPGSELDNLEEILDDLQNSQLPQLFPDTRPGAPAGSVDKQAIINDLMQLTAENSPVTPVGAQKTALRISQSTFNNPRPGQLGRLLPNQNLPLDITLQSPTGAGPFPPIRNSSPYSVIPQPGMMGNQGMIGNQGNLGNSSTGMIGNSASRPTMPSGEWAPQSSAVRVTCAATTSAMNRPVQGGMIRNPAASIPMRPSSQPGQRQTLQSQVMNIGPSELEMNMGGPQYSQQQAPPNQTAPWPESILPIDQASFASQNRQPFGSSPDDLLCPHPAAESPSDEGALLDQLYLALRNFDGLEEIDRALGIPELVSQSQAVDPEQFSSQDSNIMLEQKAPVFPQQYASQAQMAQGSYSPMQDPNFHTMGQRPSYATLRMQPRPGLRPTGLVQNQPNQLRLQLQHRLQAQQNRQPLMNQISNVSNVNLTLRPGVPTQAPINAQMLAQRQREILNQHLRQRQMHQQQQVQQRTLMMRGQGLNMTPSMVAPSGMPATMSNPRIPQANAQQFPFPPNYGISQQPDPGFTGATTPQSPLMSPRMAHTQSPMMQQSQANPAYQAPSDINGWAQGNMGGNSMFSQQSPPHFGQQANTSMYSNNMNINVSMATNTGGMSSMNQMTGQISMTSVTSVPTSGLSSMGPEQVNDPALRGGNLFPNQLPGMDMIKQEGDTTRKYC

Measured: inhibition

COC(=O)/C=C/C(=O)Nc1cccc(C(F)(F)F)c1
active: [3] 46.8% | [4] 46.6% | [5] 58.7%
inactive: [1] 4.81% | [2] 6.7% | [6] 28.6% | [7] 25.8% | [8] 20.4%

CCOc1ccc(Nc2cc(C)nc(-n3nc(C)cc3C)n2)cc1
active: [3] 46.8% | [4] 52.9% | [5] 64.8% | [6] 57.4%
inactive: [1] 32.9% | [2] 8.98% | [7] -8.07% | [8] 16.3%

NS(=O)(=O)c1ccc(Sc2nc3ccccc3s2)c([N+](=O)[O-])c1
inactive: [2] 27.4% | [7] 33%
active: [1] 53.3% | [3] 78.7% | [4] 75.3% | [5] 67.5% | [6] 55.2% | [8] 58.3%

CCCCCCCCCCCCCCCCn1cc[n+](C)c1
inactive: [1] 5.39%
active: [2] 31.6% | [3] 36% | [4] 65.5% | [5] 70.5% | [6] 64.4%

Cc1sc(NC(=O)c2ccco2)c(C(c2cccnc2)N2CCN(c3ccc(F)cc3)CC2)c1C (centres undefined)
inactive: [1] 19.5% | [3] 24.4%
active: [2] 31.9% | [4] 61.9% | [5] 60.2% | [6] 53.9%

Cc1ccc(C(=O)Nc2sc3c(c2C(=O)O)CCCC3)o1
inactive: [1] 17.1%
active: [2] 40% | [3] 32.5% | [4] 75.9% | [5] 78.6% | [6] 61.7%

O=C(OCC12CC3CC(CC(C3)C1)C2)c1ccc(NCc2cc(O)ccc2O)cc1
active: [1] 88.3% | [2] 47.5% | [3] 48.6% | [4] 56.9% | [5] 67.2% | [6] 72.7% | [7] 97% | [8] 96.5%

Cc1cc(C)c(S(=O)(=O)/N=C2\C=C(Nc3ccc(C(=O)O)cc3)C(=O)c3ccccc32)c(C)c1
inactive: [1] 12.8% | [2] 11.8% | [7] 6.44% | [8] 1.79%
active: [3] 40.8% | [4] 61.8% | [5] 61% | [6] 43.8%

O=C(NCc1cccnc1)/C(=C\c1ccc(-c2cccc(Cl)c2)o1)S(=O)(=O)c1ccccc1
active: [3] 61.8% | [4] 87.1% | [5] 89.3% | [6] 74.9% | [7] 44% | [8] 53.1%
inactive: [1] 37.8% | [2] 13.6%

c1ccc(-c2csc3ncnc(NCC4COc5ccccc5O4)c23)cc1 (centres undefined)
inactive: [1] 8.5%
active: [2] 53% | [3] 34.8% | [4] 57.8% | [5] 62.5% | [6] 60.4%

COc1ccc(NC(=O)c2cc(-c3cc(Cl)ccc3C)n[nH]2)cc1OC
inactive: [1] 20.2%
active: [2] 50.6% | [3] 30.7% | [4] 57% | [5] 61.1% | [6] 64.4%

CC[C@@H](C(=O)[C@@H](C)[C@@H](O)[C@H](C)CCc1ccc(C)c(O)c1C(=O)O)[C@H]1O[C@](CC)([C@H]2CC[C@](O)(CC)[C@H](C)O2)C[C@@H]1C
active: [2] 58% | [3] 60.5% | [4] 51.9% | [5] 61.2% | [6] 60%
inactive: [1] 26.4%

C#CC(=O)N(c1ccc(OC)c(OC)c1)C(C(=O)NC1CCCC1)c1cccs1 (centres undefined)
active: [4] 57.3%
inactive: [1] 25.2% | [2] -2.4% | [3] 17.7% | [5] 35.4% | [6] 10.9%

CCOc1ccc(-c2c[n+]3c(n2-c2ccccc2)CCCCC3)cc1
inactive: [1] 28.4% | [3] 22.6%
active: [2] 43.8% | [4] 94.5% | [5] 69.1% | [6] 66.9%

CCOC(=O)C(=CNc1ccc(NC2=NCC(C)S2)cc1)C(=O)OCC (centres undefined)
active: [1] 60.3% | [4] 69.1% | [5] 70.9% | [6] 36.8%
inactive: [2] 24.9% | [3] -39.4%

O=C(Nc1ccccc1)NN(C(=O)CCl)c1ccccc1
inactive: [1] -0.31% | [2] 13.4% | [7] 32.9%
active: [8] 56.9%

O=C(N[C@@H](Cc1ccccc1)C(=O)CCl)OCc1ccccc1
inactive: [1] 31.5%
active: [2] 40.4% | [7] 64.2% | [8] 69.3%

COc1ccc(/C=C/C(=O)c2ccc3c4c(cccc24)CC3)cc1OC
active: [8] 67.6%
inactive: [1] 21.5% | [2] 25.6% | [7] 25.2%
